Results filed as inconclusive are left out. Calls of active or inactive are those of the source.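 How the source made its calls, unless noted: active means differentiation response of at least 50%, scaled between solvent and reference control, from cells with both markers; inactive means the rest.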

Assay [1] is described as follows: yeast TOR pathway RPL19A-GFP modulators, primary screen, cell-based, S. cerevisiae, multiplex flow cytometry (AID 1862; in the data active means percent of DMSO control GFP below about 86%;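 further: lower values mimic rapamycin by blocking the RPL19A rise seen in DMSO cells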). The settings on record: S. cerevisiae RPL19A-GFP strain, flow cytometry fluorescence, 3 h; at 10 µM; stronger effect = lower value. Background: In flow cytometry, cells or beads pass a laser one at a time.
The nature of assay [2]: modulators of MEP2-GFP levels in yeast, primary screen, S. cerevisiae, multiplex flow cytometry (AID 1867;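 active means GFP response, as percent of the DMSO control, above the screen-wide mean plus 3 SD, about 139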;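 further: median GFP channel fluorescence of barcode-gated MEP2-GFP cells measured by flow cytometry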). The settings on record: S. cerevisiae MEP2-GFP strain, 3 h, at 10 µM, stronger effect = higher value, 100% means same as DMSO wells.
A short description of assay [3]: modulators of CIT2-GFP expression in yeast, primary screen, S. cerevisiae, GFP fusion, multiplex flow cytometry (AID 1870;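 active means percent response above a set limit, the screen-wide mean plus 3 SD, cut at about 130% in these data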;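 further: barcoded CIT2-GFP strain pooled with four other GFP strains with rapamycin as positive control; median GFP fluorescence per well over plate mean of DMSO wells so 100% = DMSO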). The settings on record: 3 h, at 10 µM, stronger effect = higher value.
A short description of assay [4]: modulators of LAP4-GFP expression in yeast, primary screen, S. cerevisiae, multiplex flow cytometry (AID 1873;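 active means GFP signal, as percent of the solvent control, above the screen mean plus 3 SD, about 149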). As to conditions: 3 h, at 10 µM, stronger effect = higher value.
Assay [5] in a line: modulators of AGP1-GFP expression in yeast TOR pathway, primary screen, cell-based, multiplex flow cytometry, S. cerevisiae (AID 1887;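 active means GFP signal above the screen-wide mean plus 3 SD, that is over about 124.5% of the solvent control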;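 further: AGP1-GFP fusion strain of S. cerevisiae within a five-strain barcoded multiplex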). The settings on record: 3 h, at 10 µM, stronger effect = higher value.
A short description of assay [6]: inhibitors of CD8+ T cell-vesicle binding, pilot screen, LFA-1/ICAM-1 modulator project, MLPCN validation set, flow cytometry (AID 2523;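 active means response below a set limit, under 55% cells CD8-positive and vesicle-bound, and CD8 cells' 90th-percentile brightness under 279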;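 on vesicle binding response: mean PE anti-B7-1 fluorescence of CD8+ cells relative to row control; 100% = QL9-loaded vesicles with DMSO vehicle in the same plate row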). The settings on record: 2C mouse CD8+ T cells, at 7 µM, stronger effect = lower value; double positive events: measured here: CD8+/vesicle+ event percentage.
In assay [7] the target is Integrin beta-1 (Homo sapiens) + Integrin alpha-4 (Homo sapiens) (UniProt P13612+P05556). In words: inhibition of HUTS-21 binding to VLA-4, pilot screen, VLA-4 allosteric modulator project, U937 cells, HUTS-21 mAb, flow cytometry, validation set (AID 2674;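 active means inhibition above 50%, about 3 SD of the validation set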;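 further: antibody binding induced by the VLA-4 ligand LDV present at three times its Kd; 0% = LDV ligand with antibody and no compound and 100% = antibody without LDV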). The settings on record: HUTS-21 LIBS mAb binding, at 6.7 µM, stronger effect = higher value, binding induced by LDV ligand.
Chain of Integrin beta-1 (Homo sapiens) + Integrin alpha-4 (Homo sapiens) (P05556 whole entry, looked up): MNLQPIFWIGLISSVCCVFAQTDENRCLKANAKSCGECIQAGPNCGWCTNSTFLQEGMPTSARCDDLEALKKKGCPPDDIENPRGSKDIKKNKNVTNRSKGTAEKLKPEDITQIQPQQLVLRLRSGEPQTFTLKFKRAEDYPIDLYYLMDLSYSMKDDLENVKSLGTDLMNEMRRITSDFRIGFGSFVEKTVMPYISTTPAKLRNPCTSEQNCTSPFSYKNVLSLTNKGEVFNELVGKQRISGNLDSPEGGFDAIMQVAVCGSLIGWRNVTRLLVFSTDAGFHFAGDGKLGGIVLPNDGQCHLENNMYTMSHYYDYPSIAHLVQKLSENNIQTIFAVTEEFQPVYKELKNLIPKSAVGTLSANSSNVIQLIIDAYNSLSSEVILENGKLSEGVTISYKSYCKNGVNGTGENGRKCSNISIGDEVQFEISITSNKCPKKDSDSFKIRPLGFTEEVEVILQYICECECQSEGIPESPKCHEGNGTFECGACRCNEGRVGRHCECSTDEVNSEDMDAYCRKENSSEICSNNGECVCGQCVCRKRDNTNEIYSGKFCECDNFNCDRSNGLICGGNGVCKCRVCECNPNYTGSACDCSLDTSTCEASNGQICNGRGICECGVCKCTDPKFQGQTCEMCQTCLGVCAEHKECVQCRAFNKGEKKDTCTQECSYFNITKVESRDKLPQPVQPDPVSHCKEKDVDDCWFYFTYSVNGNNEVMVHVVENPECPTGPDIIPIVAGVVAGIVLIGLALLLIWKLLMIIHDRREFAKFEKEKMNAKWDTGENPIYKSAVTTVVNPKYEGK
Chain of Integrin beta-1 (Homo sapiens) + Integrin alpha-4 (Homo sapiens) (P13612 whole entry, looked up): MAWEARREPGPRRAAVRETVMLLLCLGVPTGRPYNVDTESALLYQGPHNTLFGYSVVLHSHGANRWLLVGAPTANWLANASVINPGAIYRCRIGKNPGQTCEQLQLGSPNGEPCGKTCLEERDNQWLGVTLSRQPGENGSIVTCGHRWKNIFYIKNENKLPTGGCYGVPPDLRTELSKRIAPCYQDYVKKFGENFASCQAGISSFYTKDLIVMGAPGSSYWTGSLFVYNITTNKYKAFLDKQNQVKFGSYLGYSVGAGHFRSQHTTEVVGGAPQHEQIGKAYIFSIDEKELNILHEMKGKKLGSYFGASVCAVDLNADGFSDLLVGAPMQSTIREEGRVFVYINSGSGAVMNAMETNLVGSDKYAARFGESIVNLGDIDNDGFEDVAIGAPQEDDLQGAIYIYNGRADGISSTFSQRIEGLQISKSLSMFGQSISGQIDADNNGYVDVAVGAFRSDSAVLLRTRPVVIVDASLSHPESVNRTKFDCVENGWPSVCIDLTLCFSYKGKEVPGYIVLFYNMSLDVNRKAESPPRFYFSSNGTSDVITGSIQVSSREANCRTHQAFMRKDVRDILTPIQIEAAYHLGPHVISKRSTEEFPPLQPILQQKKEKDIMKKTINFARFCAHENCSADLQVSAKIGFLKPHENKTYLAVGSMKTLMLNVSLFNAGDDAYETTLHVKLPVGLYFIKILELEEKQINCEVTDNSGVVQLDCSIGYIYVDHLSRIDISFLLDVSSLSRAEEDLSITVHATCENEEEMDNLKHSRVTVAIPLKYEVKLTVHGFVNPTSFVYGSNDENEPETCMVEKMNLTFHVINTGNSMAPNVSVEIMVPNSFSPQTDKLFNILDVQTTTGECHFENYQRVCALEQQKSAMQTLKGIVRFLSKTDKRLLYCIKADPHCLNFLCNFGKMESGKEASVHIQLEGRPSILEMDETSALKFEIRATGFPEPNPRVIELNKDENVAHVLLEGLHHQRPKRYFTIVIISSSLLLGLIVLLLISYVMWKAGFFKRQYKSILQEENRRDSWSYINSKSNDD
The nature of assay [8]: superoxide lowering in aged yeast cells, pilot screen, validation compound set (AID 2706;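 active means superoxide response below 65% of plate, a cut near 3 SD across the whole screen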;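 further: yeast exposed to compound for one week at 30 degrees C before staining; 100% = mean of all compound wells on the same plate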). As to conditions: S. cerevisiae aging, superoxide DHE fluorescence; at 10 µM; stronger effect = lower value.
Assay [9] deals with Beta-adrenergic receptor kinase 1 (Homo sapiens) (UniProt P25098). In words: GRK2 binders displacing RNA aptamer, biochemical, validation, human GRK2, bead flow cytometry (AID 488806;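 active means aptamer binding inhibition above 30%, about 3 SD of noise from non-fluorescent compounds; inactive means inhibition at or below 30%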). As to conditions: bead-bound GRK2, FAM-aptamer displacement, at 10 µM, stronger effect = higher value.
Chain of Beta-adrenergic receptor kinase 1 (Homo sapiens) (P25098 whole entry, looked up): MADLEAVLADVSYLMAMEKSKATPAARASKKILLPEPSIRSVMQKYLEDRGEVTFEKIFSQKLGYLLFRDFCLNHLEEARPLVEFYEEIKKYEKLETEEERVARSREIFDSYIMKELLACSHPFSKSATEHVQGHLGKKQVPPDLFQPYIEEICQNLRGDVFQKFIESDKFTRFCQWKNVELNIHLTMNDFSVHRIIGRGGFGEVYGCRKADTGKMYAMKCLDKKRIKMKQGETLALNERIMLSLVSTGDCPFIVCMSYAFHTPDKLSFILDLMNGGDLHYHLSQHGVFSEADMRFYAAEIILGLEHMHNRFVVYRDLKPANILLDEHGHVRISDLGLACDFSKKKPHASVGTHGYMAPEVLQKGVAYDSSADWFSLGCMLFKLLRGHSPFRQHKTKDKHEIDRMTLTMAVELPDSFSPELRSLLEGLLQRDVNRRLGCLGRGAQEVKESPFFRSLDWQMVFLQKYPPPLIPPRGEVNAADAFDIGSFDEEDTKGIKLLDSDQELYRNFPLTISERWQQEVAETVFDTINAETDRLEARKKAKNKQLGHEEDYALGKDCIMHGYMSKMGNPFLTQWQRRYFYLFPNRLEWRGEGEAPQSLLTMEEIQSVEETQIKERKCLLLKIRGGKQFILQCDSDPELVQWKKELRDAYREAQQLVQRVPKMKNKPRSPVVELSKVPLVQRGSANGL
In assay [10] the target is Beta-2 adrenergic receptor (Homo sapiens) (UniProt P07550). Briefly: beta2AR agonists driving receptor internalization, pilot screen, cell-based, FAP fluorogen, flow cytometry, validation set (AID 504459;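 active means percent response above 42, roughly 3 SD of non-fluorescent test compounds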;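 further: agonist-driven loss of surface beta2AR via internalization measured by FAP dye flow cytometry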). As to conditions: Am2.2-beta2AR cells, FAP surface receptor flow cytometry; at 10 µM; stronger effect = higher value.
Chain of Beta-2 adrenergic receptor (Homo sapiens) (P07550 whole entry, looked up): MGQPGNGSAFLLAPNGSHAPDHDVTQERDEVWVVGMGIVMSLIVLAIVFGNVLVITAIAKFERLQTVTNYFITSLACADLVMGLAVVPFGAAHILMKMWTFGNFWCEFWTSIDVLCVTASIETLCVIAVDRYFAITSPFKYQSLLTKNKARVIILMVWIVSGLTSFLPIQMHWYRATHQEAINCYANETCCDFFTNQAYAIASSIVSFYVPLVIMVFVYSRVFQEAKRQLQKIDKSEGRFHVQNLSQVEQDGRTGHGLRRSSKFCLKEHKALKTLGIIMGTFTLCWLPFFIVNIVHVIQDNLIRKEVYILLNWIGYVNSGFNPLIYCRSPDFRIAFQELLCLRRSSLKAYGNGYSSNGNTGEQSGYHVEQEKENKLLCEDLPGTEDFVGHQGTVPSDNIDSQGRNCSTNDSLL
Assay [11] has as its target AP-2 complex subunit beta (Homo sapiens) (UniProt P63010). Briefly: inhibitors of arrestin peptide binding to AP2, pilot screen, biochemical, validation set, GST-AP2 beads, flow cytometry (AID 504541;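 active means inhibition above 54%, about 3 SD of non-fluorescent compounds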;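 further: AP2 carries R879A mutation and is captured from E. coli lysate; bead-bound FITC arrestin peptide fluorescence measuring arrestin peptide binding to AP2; 0% = DMSO wells and 100% = excess unlabeled arrestin peptide control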). As to conditions: FITC arrestin peptide, at 10 µM, stronger effect = higher value, AP2 beta2 appendage fragment, R879A mutant.
Assay [12] in a line: yeast V-ATPase proton transport modulators, S. cerevisiae, pHLuorin, HTS validation (AID 504600; in the data active means response above about 15%;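 further: plate controls were DMSO for no effect and reference compound for full effect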). The settings on record: S. cerevisiae pHLuorin cytosolic pH, at 10 µM, stronger effect = higher value.
Assay [13] deals with anti-desmoglein-3 scFv antibody binding to human DSG3. In words: inhibitors of anti-DSG3 scFv binding to DSG3, pilot screen, biochemical, validation compound set, bead-based, flow cytometry (AID 588368;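 active means binding below the plate cutoff, the plate median minus 3 SD, with a reading above zero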;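 further: signal is the median channel fluorescence of bead-bound GFP antibody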). As to conditions: Protein G beads, DSG3-Fc, scFv-GFP binding, at 10 µM, stronger effect = lower value.
Assay [14] can be described thus: inhibitors of fungal efflux pumps CDR1, CDR2, MDR1, pilot screen, validation compound set, multiplex, phenotypic (AID 588506;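 active means efflux inhibition above 0.42, the validation set average plus 4 SD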;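 further: Nile Red retained in cells so higher fluorescence means more efflux inhibition; 0 = negative control wells and 1 = enniatin B 25 µM full block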). The settings on record: S. cerevisiae pump-expressing triplex, Nile Red efflux flow cytometry; at 10 µM; stronger effect = higher value; the pumps come from Candida albicans.
Assay [15] addresses ATP-binding cassette sub-family B member 6 (Homo sapiens) (UniProt Q9NP58). Briefly: ABCB6 transporter inhibitors, pilot screen, K562-ABCB6 cells, flow cytometry, validation set (AID 588550;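 active means inhibition above the screen-wide mean plus 3 SD, about 51%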;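 further: 0% = DMSO wells and 100% = benzethonium chloride 70 µM positive control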). As to conditions: K562-ABCB6 porphyrin accumulation, 1 h, at 10 µM, stronger effect = higher value.
Assay [16] in a line: promoters of myeloid differentiation in arrested cells, primary screen, cell-based, GFP/MAC1 double positive, flow cytometry, validation set (AID 588685).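 Further: compound exposure lasts four days before antibody staining and flow analysis; 0% = DMSO wells and 100% = 5 µM fulvestrant positive control.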 As to conditions: ER-HoxA9 marrow cells, stronger effect = higher value, normalized: vehicle 0, fulvestrant 100.

Chain of AP-2 complex subunit beta (Homo sapiens) (P63010 whole entry, looked up, the tested form may be a part, one chain of several): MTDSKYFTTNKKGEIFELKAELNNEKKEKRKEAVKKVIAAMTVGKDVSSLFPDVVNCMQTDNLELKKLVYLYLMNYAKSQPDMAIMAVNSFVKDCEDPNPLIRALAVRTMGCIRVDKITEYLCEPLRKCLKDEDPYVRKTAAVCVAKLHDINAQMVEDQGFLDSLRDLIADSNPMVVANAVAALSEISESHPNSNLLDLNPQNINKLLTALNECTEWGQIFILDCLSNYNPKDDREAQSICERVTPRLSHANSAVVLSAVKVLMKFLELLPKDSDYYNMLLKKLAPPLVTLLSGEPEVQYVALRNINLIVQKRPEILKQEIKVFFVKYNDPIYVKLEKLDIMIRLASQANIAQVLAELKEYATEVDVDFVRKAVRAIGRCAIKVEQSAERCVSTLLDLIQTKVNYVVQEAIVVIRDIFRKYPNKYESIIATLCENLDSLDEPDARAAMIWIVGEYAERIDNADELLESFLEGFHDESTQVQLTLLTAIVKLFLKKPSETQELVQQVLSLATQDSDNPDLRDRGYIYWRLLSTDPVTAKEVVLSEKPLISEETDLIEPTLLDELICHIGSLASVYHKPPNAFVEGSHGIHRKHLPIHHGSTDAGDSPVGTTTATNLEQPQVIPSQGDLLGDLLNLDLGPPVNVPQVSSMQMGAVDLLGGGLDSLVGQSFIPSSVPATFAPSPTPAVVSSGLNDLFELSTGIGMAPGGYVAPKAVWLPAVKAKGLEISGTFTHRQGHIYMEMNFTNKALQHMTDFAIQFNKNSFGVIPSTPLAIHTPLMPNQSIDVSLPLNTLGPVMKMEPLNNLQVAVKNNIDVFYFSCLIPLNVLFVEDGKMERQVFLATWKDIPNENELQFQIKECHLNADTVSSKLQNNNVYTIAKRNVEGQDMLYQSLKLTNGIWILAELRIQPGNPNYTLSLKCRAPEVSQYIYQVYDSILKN
Chain of ATP-binding cassette sub-family B member 6 (Homo sapiens) (Q9NP58 whole entry, looked up): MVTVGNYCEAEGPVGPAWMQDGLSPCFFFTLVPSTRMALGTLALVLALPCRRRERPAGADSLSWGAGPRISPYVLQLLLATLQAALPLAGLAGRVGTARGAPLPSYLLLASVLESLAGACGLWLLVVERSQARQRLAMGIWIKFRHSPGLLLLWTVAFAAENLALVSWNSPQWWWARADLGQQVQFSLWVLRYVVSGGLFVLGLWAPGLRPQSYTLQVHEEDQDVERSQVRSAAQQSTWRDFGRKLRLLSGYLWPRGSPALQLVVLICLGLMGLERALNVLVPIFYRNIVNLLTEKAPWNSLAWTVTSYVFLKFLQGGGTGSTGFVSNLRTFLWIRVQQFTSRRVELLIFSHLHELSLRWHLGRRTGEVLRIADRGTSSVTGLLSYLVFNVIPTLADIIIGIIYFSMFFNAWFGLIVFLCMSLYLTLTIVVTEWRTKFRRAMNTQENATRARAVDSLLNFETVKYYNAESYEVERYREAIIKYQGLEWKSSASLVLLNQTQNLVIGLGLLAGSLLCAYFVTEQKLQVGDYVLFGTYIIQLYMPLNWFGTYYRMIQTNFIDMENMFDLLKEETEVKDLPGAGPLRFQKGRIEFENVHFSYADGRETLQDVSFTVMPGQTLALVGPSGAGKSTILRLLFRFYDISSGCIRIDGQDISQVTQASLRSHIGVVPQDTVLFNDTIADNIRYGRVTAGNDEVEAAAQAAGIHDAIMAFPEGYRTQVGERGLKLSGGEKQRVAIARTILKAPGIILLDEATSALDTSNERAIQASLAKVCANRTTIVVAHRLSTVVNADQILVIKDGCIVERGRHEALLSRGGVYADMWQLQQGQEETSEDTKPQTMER

One may read the inhibition as the change of the read-out against control, counted positive when it falls. For `CCC(C)NCCOc1ccccc1C` (stereo not given), the percent of DMSO control GFP in [1] was 104% (inactive). In addition, the GFP response vs DMSO was 101% (inactive) in [2] and 97% (inactive) in assay [4]. For the same compound, the percent response of DMSO control in [3] was 105% (inactive). Also, the GFP response, % of DMSO in assay [5] was 108% (inactive). Besides, the double positive events in assay [6] amounted to 61.2%. For the same compound, in assay [6], the vesicle binding response was 115% (inactive). Further, the inhibition in assay [7] is 5.61% (inactive); in [11] it was 29% (inactive); in [15], 12% (inactive). In addition, the superoxide response (% of plate) in assay [8] was 104% (inactive). The aptamer binding inhibition in [9] is -4% (inactive). The response in assay [10] is -6.41% (inactive); in assay [12] it was -2.79% (inactive). In [13], the binding (% of control) is 96.8% (inactive). Further, the efflux inhibition (fraction of control) in assay [14] is -0.61 (inactive). Moreover, the differentiation response in [16] was -16.3% (inactive).
Take `Cc1ccc(/C=N/NC(=O)C2(C)CC2(Br)Br)cc1` (stereo not given): in assay [1], the percent of DMSO control GFP was 101% (inactive). Moreover, the results for the GFP response vs DMSO in assay [2] and in assay [4] were 98.7% (inactive) and 130% (inactive), respectively. The percent response of DMSO control in assay [3] is 98.6% (inactive). Moreover, in assay [5], the GFP response, % of DMSO was 105% (inactive). In [6], the double positive events worked out at 60.8%. For the same compound, the vesicle binding response in [6] was 184% (inactive). Also, the inhibition is -7.79% (inactive) in assay [7], 4.52% (inactive) in [11] and -2% (inactive) in assay [15]. Moreover, the superoxide response (% of plate) in assay [8] is 84.5% (inactive). The aptamer binding inhibition in assay [9] is -4% (inactive). Also, the response is -4.63% (inactive) in assay [10] and 1.48% (inactive) in [12]. The binding (% of control) in assay [13] is 104% (inactive). Moreover, the efflux inhibition (fraction of control) in assay [14] was -0.22 (inactive). The differentiation response in assay [16] was -11.9% (inactive).
For the compound `CC12CCC(C(=O)N3CCc4ccccc43)(CC1=O)C2(C)C` (stereo not given), the percent of DMSO control GFP in assay [1] is 101% (inactive). Further, the GFP response vs DMSO in assay [2] was 102% (inactive); in assay [4], 95.9% (inactive). Moreover, the percent response of DMSO control in assay [3] was 97.6% (inactive). The GFP response, % of DMSO in [5] is 91.2% (inactive). This compound also returned a double positive events in [6] of 60.3%. In assay [6], the vesicle binding response was 115% (inactive). Besides, the inhibition in assay [7] was -2.43% (inactive); in assay [11], 5.6% (inactive); in assay [15] it was 4% (inactive). The superoxide response (% of plate) in assay [8] is 108% (inactive). In addition, the aptamer binding inhibition in assay [9] is 13% (inactive). Moreover, the response in assay [10] was -16.3% (inactive); in assay [12], 2.72% (inactive). Besides, the binding (% of control) in assay [13] was 102% (inactive). The efflux inhibition (fraction of control) in assay [14] was -0.24 (inactive). In assay [16], the differentiation response is -10.4% (inactive).
As to `CC(=O)OCC#CCSc1nc2ccccc2n1C`, the percent of DMSO control GFP in assay [1] is 97.6% (inactive). For the same compound, the GFP response vs DMSO in [2] was 89.7% (inactive); in assay [4], 103% (inactive). Moreover, in [3], the percent response of DMSO control was 96.7% (inactive). For the same compound, the GFP response, % of DMSO in assay [5] was 92.9% (inactive). Further, the double positive events in assay [6] was determined as 57.8%. For the same compound, in [6], the vesicle binding response is 163% (inactive). The inhibition was -8.62% (inactive) in assay [7], 14.1% (inactive) in assay [11] and 12% (inactive) in [15]. The superoxide response (% of plate) in assay [8] was 95% (inactive). Also, the aptamer binding inhibition in [9] is 2% (inactive). For the same compound, the response in [10] is 7.19% (inactive); in [12], 2.63% (inactive). The binding (% of control) in assay [13] is 94.9% (inactive). Also, the efflux inhibition (fraction of control) in [14] is -0.21 (inactive). The differentiation response in [16] was -7.2% (inactive).
With `CCC(C)NCCOCCOc1ccc(Cl)cc1Br` (stereo not given), the percent of DMSO control GFP in assay [1] is 103% (inactive). In addition, the GFP response vs DMSO in assay [2] is 102% (inactive); in assay [4] it was 100% (inactive). Also, the percent response of DMSO control in assay [3] was 102% (inactive). In addition, the GFP response, % of DMSO in [5] was 103% (inactive). In addition, the double positive events in assay [6] was 61.4%. Moreover, the vesicle binding response in [6] is 142% (inactive). In addition, the inhibition in [7] was 0.25% (inactive); in assay [11], 57.1% (active); in [15] it was -14% (inactive). In addition, the superoxide response (% of plate) in [8] is 98% (inactive). Besides, in assay [9], the aptamer binding inhibition is -7% (inactive). The response is -3.72% (inactive) in [10] and -10.6% (inactive) in [12]. Besides, the binding (% of control) in assay [13] is 95.8% (inactive). The efflux inhibition (fraction of control) in assay [14] is -0.16 (inactive). In [16], the differentiation response was -4.57% (inactive).

(Values after PubChem BioAssay.)
